{
  "source": "PubChem BioAssay AID1457",
  "about": "(National Center for Advancing Translational Sciences (NCATS), 2008)",
  "note": "Out of some 210,000 compounds screened, about 730 (0.35%) were called active. Entries that show only a call come without a potency. About 1% were inconclusive and are not listed. Calls follow the shape of the dose curve; as a rule, active = well fitted inhibition curve with a large enough effect; inconclusive = small, poorly fitted or top-dose-only effect; inactive = no such curve, though single readings can be large or run the other way. The sample as a whole holds a higher share of actives than the screen did. Potency is read from the fitted curve at half-maximal effect.",
  "data": [
    {"assay": "qHTS Assay for Identifying the Cell-Membrane Permeable IMPase Inhibitors: Potentiation with Lithium;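 also: IP1 builds up when IMPase is blocked and the TR-FRET signal falls; nearly all actives have a fitted effect of over 50% in size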", "conditions": "CHO-M1 cells, IP1 TR-FRET (IP-One), carbachol + lithium; series mostly up to 59.4 µM", "summary_of_the_method": "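CHO cells stably expressing M1 receptor (2000/well) were cultured 16–30 h, then exposed to compounds with a small lithium addition for 30 min at 37C. IP1 was measured by TR-FRET competition; AC50 from Hill fits.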", "values": [
      {"compound": "COC(=O)C1=C(C(=O)OC)[C@@H]2N(C)c3ccccc3[C@@]23C[C@@H](C(=O)OC)N(S(=O)(=O)c2cccs2)C3=N1", "Potency": "inactive"},
      {"compound": "CC(=O)OC1C([N+]2(C)CCCCC2)C[C@H]2C3CC[C@H]4C[C@H](OC(C)=O)C([N+]5(C)CCCCC5)CC4(C)C3CCC12C", "note": "(some centres undefined)", "Potency": "inactive"},
      {"compound": "CCCCCCCC1=Cc2ccc(F)cc2C(C(C(=O)OC)C(=O)OC)N1C(=O)OC", "note": "(centres undefined)", "Potency": "inactive"},
      {"compound": "OC[C@H]1O[C@@H](n2cnc3c(NC4CCCC4)ncnc32)[C@H](O)[C@H]1O", "Potency": "inactive"},
      {"compound": "O=C(COC(=O)Cn1cnc2ccccc21)Nc1cccc2c1C(=O)c1ccccc1C2=O", "Potency": "inactive"},
      {"compound": "COc1ccc(/C=C2\\NC(=O)[C@@H]3Cc4ccccc4CN3C2=O)cc1", "Potency": "inactive"},
      {"compound": "CC(C)C[C@H](NC(=O)[C@H](O)[C@H](N)Cc1ccccc1)C(=O)O", "Potency": "inactive"},
      {"compound": "O=C1C(=O)N(CCN2CCOCC2)C(c2ccccn2)/C1=C(/O)c1ccc(Cl)cc1", "note": "(centres undefined)", "Potency": "inactive"},
      {"compound": "C[C@H]1Cc2c(-c3ccccc3)nc3c(c2CO1)CN(C(=O)C1CC1)CC3", "Potency": "inactive"},
      {"compound": "C#CCCOC(=O)N1C2=NC(C(=O)OC)=C(C(=O)OC)[C@@H]3N(C)c4ccc(OC)cc4[C@]23C[C@H]1C(=O)OC", "Potency": "inactive"},
      {"compound": "CCCCCCCC/C=C\\CCCCCCCC(=O)OC[C@H](CO)OC(C)=O", "Potency": "inactive"},
      {"compound": "COC(=O)C(C(=O)OC)C1c2ccccc2C=C(C2CC2)N1C(=O)OC", "note": "(centres undefined)", "Potency": "inactive"},
      {"compound": "COC(=O)CSc1nccc(-c2cccs2)n1", "Potency": "inactive"},
      {"compound": "CC(=O)c1cc(NC(=O)c2ccccc2)c(=O)oc1/C=C/N(C)C", "Potency": "inactive"},
      {"compound": "COc1ccc(-c2nc(-c3ccccc3)oc2Nc2ccc3ccccc3c2)cc1", "Potency": "inactive"},
      {"compound": "C=CC1(C)CC(=O)C2(O)C(C)(O1)C(OC(C)=O)C(O)C1C(C)(C)CCC(O)C12C", "note": "(centres undefined)", "Potency": "inactive"},
      {"compound": "COc1ccc(-c2nc3cnc(Oc4ccccc4)nc3n(Cc3cccs3)c2=O)cc1", "Potency": "8.91 µM (active)"},
      {"compound": "C=CCOC(=O)NC(c1ccc(F)c(F)c1)C(C(=O)COC)C(=O)OC", "note": "(centres undefined)", "Potency": "inactive"},
      {"compound": "CNc1nccc(-c2ccc(Cl)cc2)c1C#N", "Potency": "inactive"},
      {"compound": "Cc1cn(C2OC[C@@H](O)[C@@H]2CO)c(=O)[nH]c1=O", "note": "(some centres undefined)", "Potency": "inactive"},
      {"compound": "COc1ccc(-c2nc3c(c4c2C[C@H](c2ccccc2)OC4)CN(C(=O)c2ccco2)CC3)c(C)c1", "Potency": "inactive"},
      {"compound": "Cc1ccccc1OC/C(O)=C(\\C#N)c1nc2ccccc2[nH]1", "Potency": "12.6 µM (active)"},
      {"compound": "COc1ccc(-c2nc3cnc(OC)nc3n(Cc3ccc(F)cc3)c2=O)cc1", "Potency": "5.62 µM (active)"},
      {"compound": "COC(=O)CC1c2ccccc2C(Cc2ccc(OC)cc2)=C(C)N1C(=O)OC", "note": "(centres undefined)", "Potency": "inactive"},
      {"compound": "OC[C@H]1O[C@@H](n2cnc3c(N[C@H]4CC5CCC4C5)ncnc32)[C@H](O)[C@@H]1O", "note": "(some centres undefined)", "Potency": "inactive"},
      {"compound": "CCOC(=O)c1ccc(NC2Nc3cc(C)nn3S2)cc1", "note": "(centres undefined)", "Potency": "10 µM (active)"},
      {"compound": "COC(=O)C1=C(C(=O)OC)[C@@H]2N(C)c3ccccc3[C@@]23C[C@@H](C(=O)OC)N(C(C)=O)C3=N1", "Potency": "inactive"},
      {"compound": "COCCN1C=C2C(=O)C(C)(OC(=O)C3CCCC3)C(=O)C=C2C=C1c1ccsc1", "note": "(centres undefined)", "Potency": "inactive"},
      {"compound": "Cc1nnc(NC(=O)CSc2nc(C3CCCCC3)nc3ccccc23)s1", "Potency": "6.31 µM (active)"}
    ]}
  ]
}
